# From PubChem BioAssay (EPA / NIEHS)
# Active and inactive are the calls of the source. How the source made its calls: active means hit-call score of the fitted dose curve at least 0.9, where 1 is the maximum; inactive means score below 0.9.
# Assay: ATG_PBREM_CIS: Attagene CIS-FACTORIAL HepG2 Assay for human Phenobarbital-responsive Enhancer Module (PBREM) (AID 2282955)
# Conditions: HepG2 PBREM cis-reporter, Attagene multiplexed transcription; actives raise or lower the signal
# Experimental: ATG_CIS is a cell-based, multiplexed-readout assay that uses HepG2, a human liver cell line, with measurements taken at 24 hours after chemical dosing in a 24-well plate.ATG_PBREM_CIS is one of 52 assay component(s) measured or calculated from the ATG_CIS assay. It is designed to make measurements of mRNA induction, a form of inducible reporter, as detected with fluorescence intensity signals by Reverse transcription polymerase chain reaction (RT-PCR) and Capillary electrophoresis technology.Data from the assay component ATG_PBREM_CIS was analyzed into 1 assay endpoint. This assay endpoint, ATG_PBREM_CIS, was analyzed with bidirectional fitting relative to DMSO as the negative control and baseline of activity. Using a type of inducible reporter, measures of mRNA for gain or loss-of-signal activity can be used to understand the reporter gene at the transcription factor-level as they relate to the gene NR1I3. Furthermore, this assay endpoint can be referred to as a primary readout, because this assay has produced multiple assay endpoints where this one serves a reporter gene function. To generalize the intended target to other relatable targets, this assay endpoint is annotated to the nuclear receptor intended target family, where the subfamily is non-steroidal.
# Human liver HepG2 cells are transiently transfected with multiple reporter transcription units (MRTUs) in 6-well plates using FuGene 6 reagent (Roche; 3 ml FuGene/1 mg DNA). The MRTU constructs are regulated by a cis-regulating element (promoter). […] A major difference between the CIS and TRANS system is that in CIS activities of endogenous TFs are measured, whereas the TRANS assay evaluates changes in activities of exogenous, chimeric NR-Gal4 proteins. […] At the end of 24 hour incubation, total RNA was isolated using TriZol reagent (Invitrogen). The isolated RNA is then reverse-transcribed using oligo(dT) primer and Mo-MLV reverse transcriptase (Invitrogen) with DNAse I (Ambion) treatment for 30 min. The one-tenth of the produced cDNA was amplified by PCR using Taq DNA polymerase (Invitrogen) and two reporter sequence-specific primers. The PCR products were fluorescently labeled by primer extension with 6-arboxyfluorescein (6-FAM) 5'-labeled reporter sequence-specific primer (2 min at 95 C, 20 s at 68 C and 10 min at 72 C) and these products were digested with 5U of HpaI (New England Biolabs) for 2h at 37 C. The fragments were purified using Qiaquick PCR columns (Qiagen), analyzed on an ABI 3130xL genetic analyzer (Applied Biosystems) with peak positions identified by using a set of X-rhodamine (ROX)-labeled MapMarker1000 molecular weight standards (BioVentures). The raw capillary electrophoresis data was processed using Attagraph software (Attagene).
Compound,outcome,AC50
CCCCC(CC)COC(=O)c1ccc(N(C)C)cc1 (stereo not given),inactive,–
O=C(O)C(F)(F)C(F)(F)C(F)(F)OC(F)(C(F)(F)F)C(F)(F)F,inactive,–
CC1=CC2C3C=CC(C3)C2C1C (stereo not given),inactive,–
C[Si](Cl)(Cl)CCC(F)(F)C(F)(F)C(F)(F)C(F)(F)C(F)(F)C(F)(F)F,inactive,–
O=C(O)CCC(F)(F)C(F)(F)C(F)(F)F,inactive,–
Cc1cc(O)c(C(C)(C)C)cc1C(C)(C)C,inactive,–
CN(N=O)C(=O)N[C@@H]1[C@@H](O)[C@H](O)[C@@H](CO)O[C@@H]1O,inactive,–
NC(=O)C(F)(F)C(F)(F)C(F)(F)F,inactive,–
NS(=O)(=O)C(F)(F)C(F)(F)C(F)(F)C(F)(F)C(F)(F)C(F)(F)F,inactive,–
O=S(=O)(OCC(F)(F)F)C(F)(F)C(F)(F)C(F)(F)C(F)(F)F,inactive,–
O=C(O)C(F)(F)OC(F)(F)C(F)(F)OC(F)(F)C(F)(F)OC(F)(F)F,inactive,–
CC(C)(C)c1cc(Cc2cc(C(C)(C)C)c(O)c(C(C)(C)C)c2)cc(C(C)(C)C)c1O,inactive,–
CCC(C)CO (stereo not given),inactive,–
CCC(Cc1c(I)cc(I)c(N)c1I)C(=O)O (stereo not given),inactive,–
CCn1c2ccccc2c2ccccc21,inactive,–
CSc1ccc(O)cc1C,inactive,–
CC1=CCC(=O)O1,inactive,–
CCc1cc(Cc2cc(CC)c(N)c(CC)c2)cc(CC)c1N,inactive,–
CO[Si](C)(CCC(F)(F)C(F)(F)C(F)(F)C(F)(F)C(F)(F)C(F)(F)F)OC,inactive,–
Oc1ccc(C2(c3ccc(O)c(C4CCCCC4)c3)CCCCC2)cc1C1CCCCC1,–,8.53 µM (active)

Compound,outcome,AC50
O=C(F)C1(F)C(F)(F)C(F)(F)C(F)(F)C(F)(F)C1(F)F,inactive,–
O=C1OC(=O)c2ccc3c4c(ccc1c24)C(=O)OC3=O,inactive,–
O=C=Nc1cccc2c(N=C=O)cccc12,inactive,–
CCN(CCO)S(=O)(=O)C(F)(F)C(F)(F)C(F)(F)C(F)(F)C(F)(F)C(F)(F)C(F)(F)C(F)(F)F,inactive,–
CCCCCCCCCCCC(=O)Cl,inactive,–
CCOC(=O)CC(=O)C(F)(F)C(F)(F)F,inactive,–
C#CC(O)CCC (stereo not given),inactive,–
CCc1cccc(C)c1N(C(=O)C(=O)O)C(C)COC (stereo not given),inactive,–
NCC(F)(F)C(F)(F)C(F)(F)C(F)(F)C(F)(F)C(F)(F)C(F)(F)C(F)(F)F,inactive,–
O=C1c2ccccc2C(=O)c2c(Cl)cccc21,inactive,–
CCCCCCCCCCCCCC[P+](CCCC)(CCCC)CCCC,inactive,–
CN1CN(C)CN(C)C1,inactive,–
CNS(=O)(=O)C(F)(F)C(F)(F)C(F)(F)C(F)(F)C(F)(F)C(F)(F)C(F)(F)C(F)(F)F,inactive,–
F[Si-2](F)(F)(F)(F)F,inactive,–
CCCC(=O)OCC(COC(=O)CCC)OC(=O)CCC,inactive,–
O=S(=O)(O)CCC(F)(F)C(F)(F)C(F)(F)C(F)(F)F,inactive,–
O=C(c1ccccc1)c1ccc(Cl)cc1,–,47.2 µM (active)
CC1CCCCC1,inactive,–
CCOC(=O)C1CC(=O)C(=C(O)C2CC2)C(=O)C1 (stereo not given),inactive,–
CCCCCCCCCCCCC[N+](C)(C)Cc1ccccc1,inactive,–
